Experimental data as given in PubChem BioAssay (NCATS).
Values joined by “and” are separate entries in the source; they are usually repeats but may differ in a detail not shown here. Equal values may be shown once. Inconclusive results are not listed. The source holds several records for some structures; these can differ, active in one and inactive in another. Active and inactive are the calls of the source. Unless noted, calls come from the whole dose curve; as a rule, active = well fitted curve in the direction sought with a large enough effect; inconclusive = small, poorly fitted or top-dose-only effect, or another doubt; inactive = no such curve, though single readings can be large; an effect the other way counts as inactive or inconclusive.

Tests used:
[1] = Confirmation and Secondary Assay for Modulators of Hemoglobin Beta Chain Splicing at IVS2 654 locus (AID 910);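 note: per-well total GFP intensity by laser scanning cytometry after 2-day treatment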
Summary of the method: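 HeLa cells stably carrying EGFP interrupted by mutant beta-globin IVS2-654 intron (CMV-driven) were treated with compound for 2 days at 37C; corrected splicing was scored as total peak GFP intensity per well (488 nm excitation, 500-520 nm emission).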

[2] = Cell Viability - LYMP2-001 (AID 921);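 note: series mostly up to about 92 µM; cells exposed to compound for 24 h at 37 °C; nearly all actives have a fitted effect of over 70% in size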
Summary of the method: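 Steps: seed 2500 lymphoblastoid cells/well; 5 hr, 37 C; add compound; 24 hr, 37 C; CellTiter-Glo reagent, 30 min room temperature; read luminescence. Concentration-response modeled by Hill equation for AC50.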

[3] = Confirmation and Secondary Assay for Modulators of Hemoglobin Beta Chain Splicing at IVS2 705 locus (AID 930);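 note: HeLa cells stably expressing the EGFP-705 splicing reporter; GFP fluorescence per well restored by corrected splicing of the IVS2-705 intron in EGFP; series mostly up to about 46 µM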
Summary of the method: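 Assay measures total GFP intensity per well in HeLa EGFP-705 cells after 2 days with compound; mis-splicing normally truncates EGFP, so fluorescence indicates corrected splicing.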

[4] = MultiTox-Fluor Cytotoxicity Assay - LYMP1-001 - Dead Cells (AID 946)
Summary of the method: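 In this qHTS, 15 uM tetraoctylammonium bromide defined 100% and DMSO defined basal activity. Lymphoblastoid cells (LYMP1-001, 2500 per well) received compound for 16 hr at 37 C before a fluorogenic dead-cell substrate readout at 485/520 nm.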

[5] = MultiTox-Fluor Cytotoxicity Assay - LYMP1-001 - Live Cells (AID 947)
[6] = Cell Viability - LYMP1-002 - Assay at 16 hr (AID 948)
Summary of the method: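 Seed 2500 LYMP1-002 cells per well in complete medium and hold 5 hr at 37 C. Add compound across a concentration series and incubate 16 hr at 37 C. Add CellTiter-Glo, wait 30 min at room temperature, read luminescence.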

[7] = MultiTox-Fluor Cytotoxicity Assay - LYMP1-002 - Live Cells (AID 955);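 note: cells exposed to compound for 16 hours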
Summary of the method: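 In this qHTS viability format, lymphoblastoid cells (LYMP1-002, human) received compound for 16 hr at 37 C. Fluorogenic GF-AFC cleavage by viable cells was detected at 405/510 nm after 1 h at room temperature.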

[8] = MultiTox-Fluor Cytotoxicity Assay - LYMP1-002 - Dead Cells (AID 960); note: nearly all actives have a fitted effect of over 60% in size; note: potency is the fitted concentration of half-maximal effect
Summary of the method: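 Concentration-dependent increases in membrane-leaked protease activity are quantified in LYMP1-002 cells after 16 hr treatment; values are normalized against DMSO and tetraoctylammonium bromide (15 uM) controls and AC50 derived by Hill modeling.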

[9] = MultiTox-Fluor Cytotoxicity Assay - LYMP1-003 - Dead Cells (AID 961); note: nearly all actives have a fitted effect of over 70% in size
Summary of the method: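 Acute toxicity is scored as increased dead-cell protease activity in human lymphoblastoid LYMP1-003 cells after 16 h compound exposure in complete culture medium. Activity is normalized to DMSO basal and 15 uM tetraoctylammonium bromide as full response.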

[10] = MultiTox-Fluor Cytotoxicity Assay - LYMP1-003 - Live Cells (AID 962);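 note: cells exposed to compound for 16 hours at 37 °C; cytotoxic hits lower the live-cell protease signal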
Summary of the method: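 Human lymphoblastoid line LYMP1-003 in complete culture medium, treated 16 hr with titrated compounds. Viable cells quantified via cell-permeant GF-AFC substrate fluorescence; AC50 derived by Hill fitting.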

[11] = Cell Viability - LYMP1-003 - Assay at 24 hr (AID 963)
Summary of the method: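 The lymphoblastoid line was treated with titrated compounds for 24 hours, and viable cell number estimated from luciferase-based ATP luminescence.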

[12] = Cell Viability - LYMP1-003 - Assay at 40 hr (AID 964); note: series mostly up to about 92 µM; nearly all actives have a fitted effect of over 60% in size
Summary of the method: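 Acute toxicity is scored as a concentration-dependent loss of intracellular ATP in LYMP1-003 cells (2500/well, complete medium) after 40 hr at 37 C, measured by CellTiter-Glo luminescence; AC50 values derive from standard Hill modelling.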

[13] = Cell Viability - LYMP2-003 (AID 965);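 note: cells exposed to compounds for 24 h before reading; nearly all actives have a fitted effect of over 50% in size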
Summary of the method: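 Seed 2500 lymphoblastoid cells/well; incubate 5 hr, 37 C; add compounds; incubate 24 hr, 37 C; add CellTiter-Glo, 30 min RT; read luminescence. AC50 from Hill fit.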

[14] = qHTS Assay for Identification of Small Molecule Agonists for Thrombopoietin (TPO) Signaling Pathway (AID 917)
Summary of the method: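 Cell-based luciferase reporter screen. Mouse Ba/F3 line stably expressing human TPO receptor; IL-3 removed overnight before plating. Co-treatment with compound and EC50 TPO (26 pM), 24 hrs at 37 C, then luminescence.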

[15] = target: Muscarinic acetylcholine receptor M1 (Rattus norvegicus) (UniProt P08482); test: qHTS Assay for Antagonists of Acetylcholine Muscarinic M1 Receptor: Kinetic Measurement of Intracellular Calcium Response (AID 943);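 note: Fluo-4 calcium signal as peak divided by basal fluorescence over 4 min; series mostly up to about 35 µM; nearly all actives have a fitted effect of over 75% in size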
Summary of the method: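 Quantitative HTS in CHO-M1 (rat receptor) cells: 10 min compound exposure ahead of 100 nM carbachol, Fluo-4 fluorescence followed 4 min, value expressed as peak-to-basal ratio.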

[16] = target: Muscarinic acetylcholine receptor M1 (Rattus norvegicus) (UniProt P08482); test: qHTS Assay for Antagonists of Acetylcholine Muscarinic M1 Receptor: Measurement of IP-One Response (AID 944); note: nearly all actives have a fitted effect of over 75% in size
Summary of the method: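 Antagonism was measured as loss of carbachol-driven (EC80) IP1 accumulation in CHO cells carrying rat M1, using a homogeneous IP-One TR-FRET kit read at 620 and 665 nm.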

[17] = target: Pyruvate kinase (Leishmania mexicana) (UniProt Q27686); test: qHTS Validation Assay for Inhibitors of Leishmania Mexicana Pyruvate Kinase (AID 945)
Summary of the method: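 Pyruvate kinase activity of E451W LmPYK (0.2 nM) was followed as ATP output after 1 h at room temperature with 0.5 mM PEP and 0.1 mM ADP, detected by PKLight luminescence.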

[18] = target: Pyruvate kinase PKM (Homo sapiens) (UniProt P14618); test: qHTS Assay for Activators of Human Muscle Pyruvate Kinase (AID 954; active = well fitted curve in the direction sought with a large enough effect, not every such curve was filed as active)
Summary of the method: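 Screening used highly purified human pyruvate kinase M2 under submaximal activity, with PEP at its Km and ADP below Km. After an hour at room temperature, ATP was read by luciferase luminescence.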

[19] = target: Alpha-galactosidase (Coffea arabica) (UniProt Q42656); test: Counterscreen for Glucocerebrosidase Inhibitors: qHTS Assay for Coffee Bean alpha-Galactosidase at pH 4.5 (AID 957); note: series mostly up to about 77 µM
Summary of the method: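 Quantitative HTS of compounds (0.7 nM to 77 uM) against coffee bean alpha-galactosidase at pH 4.5, measuring 4-methylumbelliferone fluorescence released from 80 uM substrate.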

Measured: Potency

Muscarinic acetylcholine receptor M1 (Rattus norvegicus), sequence (P08482 whole entry, looked up): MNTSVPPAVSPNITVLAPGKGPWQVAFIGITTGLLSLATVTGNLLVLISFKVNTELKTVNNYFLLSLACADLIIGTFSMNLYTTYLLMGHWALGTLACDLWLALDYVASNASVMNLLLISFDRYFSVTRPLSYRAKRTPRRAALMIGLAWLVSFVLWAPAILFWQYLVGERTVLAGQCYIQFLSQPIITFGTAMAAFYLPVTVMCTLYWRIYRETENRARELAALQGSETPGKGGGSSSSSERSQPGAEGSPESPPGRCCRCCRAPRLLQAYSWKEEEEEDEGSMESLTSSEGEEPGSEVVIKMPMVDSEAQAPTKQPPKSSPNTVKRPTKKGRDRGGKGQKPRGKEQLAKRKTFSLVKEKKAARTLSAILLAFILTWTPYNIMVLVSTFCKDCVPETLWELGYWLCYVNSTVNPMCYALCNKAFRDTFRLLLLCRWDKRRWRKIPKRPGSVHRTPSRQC
Pyruvate kinase (Leishmania mexicana), sequence (Q27686 2-499 E452W): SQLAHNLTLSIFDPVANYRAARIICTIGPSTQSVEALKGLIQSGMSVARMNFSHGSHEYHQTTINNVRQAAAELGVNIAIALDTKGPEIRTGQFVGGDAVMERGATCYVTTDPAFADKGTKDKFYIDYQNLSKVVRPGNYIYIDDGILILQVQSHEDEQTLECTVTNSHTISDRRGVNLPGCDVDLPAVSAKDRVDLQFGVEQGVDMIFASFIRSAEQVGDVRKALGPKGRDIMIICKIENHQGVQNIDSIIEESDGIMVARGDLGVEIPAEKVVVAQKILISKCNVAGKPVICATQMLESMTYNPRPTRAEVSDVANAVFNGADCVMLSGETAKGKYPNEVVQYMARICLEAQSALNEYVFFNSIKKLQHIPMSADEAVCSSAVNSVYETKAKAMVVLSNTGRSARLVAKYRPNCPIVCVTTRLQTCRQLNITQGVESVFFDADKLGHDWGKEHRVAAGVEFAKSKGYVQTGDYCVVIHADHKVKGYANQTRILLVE
Pyruvate kinase PKM (Homo sapiens), sequence (P14618 whole entry, looked up): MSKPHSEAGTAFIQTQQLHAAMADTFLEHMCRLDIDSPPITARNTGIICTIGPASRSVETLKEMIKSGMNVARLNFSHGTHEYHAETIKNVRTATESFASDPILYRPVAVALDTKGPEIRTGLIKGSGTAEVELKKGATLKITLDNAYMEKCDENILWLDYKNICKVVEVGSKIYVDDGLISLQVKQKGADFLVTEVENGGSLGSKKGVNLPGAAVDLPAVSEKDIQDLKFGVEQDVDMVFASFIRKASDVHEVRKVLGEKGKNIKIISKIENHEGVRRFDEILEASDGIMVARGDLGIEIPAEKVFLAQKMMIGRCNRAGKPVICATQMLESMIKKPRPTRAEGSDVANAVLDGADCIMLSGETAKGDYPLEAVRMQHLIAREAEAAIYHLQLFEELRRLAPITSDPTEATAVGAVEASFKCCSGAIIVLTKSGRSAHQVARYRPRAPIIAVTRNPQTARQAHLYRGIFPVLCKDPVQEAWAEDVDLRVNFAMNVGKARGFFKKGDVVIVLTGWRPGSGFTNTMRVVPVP
Alpha-galactosidase (Coffea arabica), sequence (Q42656 whole entry, looked up): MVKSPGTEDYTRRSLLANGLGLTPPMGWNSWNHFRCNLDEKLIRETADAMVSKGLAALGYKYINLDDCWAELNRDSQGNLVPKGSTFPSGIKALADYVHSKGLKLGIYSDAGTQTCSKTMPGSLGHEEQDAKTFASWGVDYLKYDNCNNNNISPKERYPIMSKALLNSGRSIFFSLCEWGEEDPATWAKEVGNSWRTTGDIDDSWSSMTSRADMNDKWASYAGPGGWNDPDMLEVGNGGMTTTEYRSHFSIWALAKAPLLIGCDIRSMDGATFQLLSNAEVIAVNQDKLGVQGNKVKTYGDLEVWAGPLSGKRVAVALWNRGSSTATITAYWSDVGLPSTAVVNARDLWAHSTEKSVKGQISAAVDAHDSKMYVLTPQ

Oc1ccc(Cl)cc1
not listed: [14] | [15] | [16] | [17] | [18] | [19]
inactive: all other assays above

O=C1c2ccccc2C(=O)c2ccccc21
inactive: [1] | [3]

COC(=O)C(c1ccccc1)C1CCCCN1 (configuration not stated)
not listed: [1] | [3] | [14] | [15] | [16] | [17] | [18] | [19]
inactive: all other assays above

CC(C)NC(C)C
not listed: [1] | [3] | [14] | [15] | [16] | [17] | [18] | [19]
inactive: all other assays above

NC(=O)c1cc([N+](=O)[O-])cc([N+](=O)[O-])c1
inactive: [1] | [3]

CCCC(C)(COC(N)=O)COC(N)=O
not listed: [1] | [3] | [14] | [15] | [16] | [17] | [18] | [19]
inactive: all other assays above

COP(=S)(OC)Oc1ccc(SC)c(C)c1
not listed: [14] | [15] | [16] | [17] | [18] | [19]
inactive: all other assays above

CC(C)(C)NCC(O)c1ccccc1Cl (configuration not stated)
inactive: [1] | [3]

C[C@]12CCC(=O)C=C1CC[C@@H]1[C@@H]2CC[C@]2(C)C(=O)CC[C@@H]12
inactive and 15.8 µM (active): [8]
not listed: [1] | [3]
inactive: all other assays above

Nc1ccccc1C(=O)O
not listed: [1] | [3] | [14] | [15] | [16] | [17] | [18] | [19]
inactive: all other assays above

O=c1oc2ccccc2c(O)c1Cc1c(O)c2ccccc2oc1=O
inactive: [1] | [3]

COc1cc(OC)c(OC)cc1C=O
not listed: [5] | [14] | [15] | [16] | [17] | [18] | [19]
inactive: all other assays above
